Test results taken from PubChem BioAssay (NCI).
About 83,000 compounds went through this panel and 20% of them were active in at least one assay; those are over-represented in the sample as a whole.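 Compound tested at a single concentration for 48 hours in 96-well plates; a percent growth value below 10 was scored as active.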 Calls of active or inactive are those of the source.

The compounds below were run on RXF 393 renal (assay: NCI-60 one-dose screen, 48 h (100 = growth as untreated, 0 = no growth, -100 = all killed)). Details: 10 µM.
`Cc1cc(C)c(CCc2cc(C)c(C)cc2C)cc1C` was tested, and the growth was 117% (inactive). In the case of `O=C1OCC2=C1C(c1ccc(Cl)c(Cl)c1)c1cc3c(cc1N2CCO)OCCO3` (centres undefined), the growth is reported as 8.18% (active). In the case of `c1ccc2c(c1)oc1c3c(ccc12)NCCC3`, the growth is reported as 107% (inactive). `O=C(CNC(=O)OCc1ccccc1)NCC(=O)Oc1ccc([N+](=O)[O-])cc1` was tested, and the growth was 117% (inactive). `COC(=O)c1c(-c2ccccc2)csc1NC(=O)c1c(-c2ccccc2)noc1C` was tested, and the growth was 38.8% (inactive). `COc1cc(CNc2ccccc2C(=O)N2CCN(C(=O)c3cc(-c4cc(OC)c(OC)c(OC)c4)n4nc(-c5ccccc5)cc4n3)CC2)cc(OC)c1OC` was tested, and the growth was 35.5% (inactive). For `COc1ccc2c(c1)C(=O)c1c-2c(OCCN2CCCCC2)nc2ccc(OC)cc12`, the growth was 47.3% (inactive). `CCCCCCCCCCCCCCCCCC(=O)OCCCCCCC` was tested, and the growth was 96.4% (inactive). For `COc1ccc(Cn2c(C(N)=O)cc3c2-c2nc(N)ncc2CCC3)cc1`, the growth was 102% (inactive). With `CN(C)CCOc1nc2ccccc2c2c1-c1ccc(Cl)cc1C2=O` the growth was -35.6% (active). In the case of `O=C(O)C(SC(C(=O)O)c1ccccc1)c1ccccc1` (centres undefined), the growth is reported as 106% (inactive). With `CC(=O)c1cc(Cl)ccc1O` the growth was 106% (inactive). For `N=C1c2nc3n(c2C(=O)c2nc4n(c21)CCCC4)CCCC3`, the growth was 94.8% (inactive). In the case of `CCc1ccc2c(c1)N(CCO)C1=C(C(=O)OC1)C2c1ccccc1` (centres undefined), the growth is reported as 94.3% (inactive). With `CC1CC(=O)OC(C)C1` (centres undefined) the growth was 104% (inactive). In the case of `Oc1[nH]c2ccc(Cl)cc2c1/C=c1/ccc2c(c1)N=C(c1cc(F)cc(F)c1)N=2`, the growth is reported as 61.6% (inactive). For `CCN(CC)CCN1CC(=O)Nc2cc(Cl)ccc21`, the growth was 122% (inactive). For `CN(C)CCS(=O)(=O)CCN(C)C`, the growth was 99.2% (inactive). For `FC(F)(F)c1ccc2nc(-c3nc(-c4ccccc4)n4ccccc34)[nH]c2c1`, the growth was 94.4% (inactive). `COc1cccc(C2C3=C(COC3=O)N(CCO)c3cc(OC)ccc32)c1` (centres undefined) was tested, and the growth was 15.9% (inactive). For `O=c1cc(-c2ccccc2)[nH]n1-c1nc2ccccc2[nH]1`, the growth was 52.2% (inactive). In the case of `O=C1OCC2=C1C(c1cccc(Br)c1)c1cc3c(cc1N2CCO)CCC3` (centres undefined), the growth is reported as 29.5% (inactive). For `CC(C)=CCc1ccc(O)c(=O)cc1C(C)C`, the growth was 12.7% (inactive). `COc1ccc(C2CC(c3ccc(N(C)C)cc3)=NN2c2ccc(S(N)(=O)=O)cc2)cc1` (centres undefined) was tested, and the growth was 63.2% (inactive). With `Oc1[nH]c2ccc(Cl)cc2c1/C=c1/ccc2c(c1)N=C(c1cccs1)N=2` the growth was 49.7% (inactive). With `N=c1c2c(-c3ccccc3)c(-c3ccccc3)n(Cc3ccccc3)c2ncn1CCCO` the growth was 12.7% (inactive).

Each compound was assayed on SF-268 CNS in the same assay as above. Details: 10 µM.
With `Cc1cc(C)c(CCc2cc(C)c(C)cc2C)cc1C` the growth was 103% (inactive). In the case of `O=C1OCC2=C1C(c1ccc(Cl)c(Cl)c1)c1cc3c(cc1N2CCO)OCCO3` (centres undefined), the growth is reported as 43.1% (inactive). With `c1ccc2c(c1)oc1c3c(ccc12)NCCC3` the growth was 96.1% (inactive). With `O=C(CNC(=O)OCc1ccccc1)NCC(=O)Oc1ccc([N+](=O)[O-])cc1` the growth was 108% (inactive). For `COC(=O)c1c(-c2ccccc2)csc1NC(=O)c1c(-c2ccccc2)noc1C`, the growth was 36.5% (inactive). `COc1cc(CNc2ccccc2C(=O)N2CCN(C(=O)c3cc(-c4cc(OC)c(OC)c(OC)c4)n4nc(-c5ccccc5)cc4n3)CC2)cc(OC)c1OC` was tested, and the growth was 65% (inactive). With `CN1CCCNc2c(c(=O)c2=O)NCCCN(C)CCCNc2c(c(=O)c2=O)NCCCN(C)CCCNc2c(c(=O)c2=O)NCCCN(C)CCCNc2c(c(=O)c2=O)NCCCN(C)CCCNc2c(c(=O)c2=O)NCCCN(C)CCCNc2c(c(=O)c2=O)NCCCN(C)CCCNc2c(c(=O)c2=O)NCCC1` the growth was -16.5% (active). In the case of `COc1ccc2c(c1)C(=O)c1c-2c(OCCN2CCCCC2)nc2ccc(OC)cc12`, the growth is reported as 28.1% (inactive). For `CCCCCCCCCCCCCCCCCC(=O)OCCCCCCC`, the growth was 94.9% (inactive). With `COc1cc([C@@H]2c3cc4c(cc3C(Br)[C@H]3COC(=O)[C@H]23)OCO4)cc(OC)c1OC` (some centres undefined) the growth was -29.9% (active). With `COc1ccc(Cn2c(C(N)=O)cc3c2-c2nc(N)ncc2CCC3)cc1` the growth was 96.8% (inactive). For `CN(C)CCOc1nc2ccccc2c2c1-c1ccc(Cl)cc1C2=O`, the growth was -25.3% (active). `CO/N=C(/C(=O)NC1C(=O)N2C(C(=O)O)=C(COC(N)=O)CSC12)c1ccco1` (centres undefined) was tested, and the growth was 124% (inactive). `O=C(O)C(SC(C(=O)O)c1ccccc1)c1ccccc1` (centres undefined) was tested, and the growth was 106% (inactive). In the case of `CC(=O)c1cc(Cl)ccc1O`, the growth is reported as 104% (inactive). In the case of `O=C(NN1C(=O)CSC1c1ccc(Cl)cc1)c1cccnc1` (centres undefined), the growth is reported as 97% (inactive). For `N=C1c2nc3n(c2C(=O)c2nc4n(c21)CCCC4)CCCC3`, the growth was 71.3% (inactive). For `CCc1ccc2c(c1)N(CCO)C1=C(C(=O)OC1)C2c1ccccc1` (centres undefined), the growth was 106% (inactive). In the case of `CC1CC(=O)OC(C)C1` (centres undefined), the growth is reported as 111% (inactive). With `CCN(CC)CCN1CC(=O)Nc2cc(Cl)ccc21` the growth was 108% (inactive). For `CN(C)CCS(=O)(=O)CCN(C)C`, the growth was 107% (inactive). `FC(F)(F)c1ccc2nc(-c3nc(-c4ccccc4)n4ccccc34)[nH]c2c1` was tested, and the growth was 49.1% (inactive). `COc1cccc(C2C3=C(COC3=O)N(CCO)c3cc(OC)ccc32)c1` (centres undefined) was tested, and the growth was 31.6% (inactive). With `O=C(O)CN1C(=O)c2cccc3cccc(c23)C1=O` the growth was 122% (inactive). With `Nc1ccn(C2CC(O)C(CO)O2)c(=O)n1` (centres undefined) the growth was 110% (inactive). `CCn1cc(C(=O)O)c(=O)c2cnc(N3CCCC3)nc21` was tested, and the growth was 116% (inactive). With `O=c1cc(-c2ccccc2)[nH]n1-c1nc2ccccc2[nH]1` the growth was 60.2% (inactive). `Cc1ccc(NC(=O)CSc2nc3ccccc3c(=O)n2CCc2ccccc2)c(C(=O)O)c1` was tested, and the growth was 104% (inactive). With `COc1ccc(NC(=O)CSc2nc3ccccc3c(=O)n2CCc2ccccc2)cc1` the growth was 53.7% (inactive). `C[N+](C)(C)c1ncnc2nc[nH]c12` was tested, and the growth was 102% (inactive). `O=C1OCC2=C1C(c1cccc(Br)c1)c1cc3c(cc1N2CCO)CCC3` (centres undefined) was tested, and the growth was 14.4% (inactive). With `O=c1c2ccccc2nc(SCCN2CCCCC2)n1CCc1ccccc1` the growth was 101% (inactive). For `COc1cc(NC(=O)CSc2nc3ccccc3c(=O)n2CCc2ccccc2)cc(OC)c1OC`, the growth was 13.9% (inactive). For `CC(C)=CCc1ccc(O)c(=O)cc1C(C)C`, the growth was 13.7% (inactive). `COc1ccc(C2CC(c3ccc(N(C)C)cc3)=NN2c2ccc(S(N)(=O)=O)cc2)cc1` (centres undefined) was tested, and the growth was 59.6% (inactive). In the case of `Nc1ncn([C@@H]2O[C@H](CO)[C@@H](O)[C@H]2O)c(=O)n1`, the growth is reported as 33.8% (inactive). `CCOC(=O)CNC(=O)CCCCSc1ncnc2nc[nH]c12` was tested, and the growth was 113% (inactive). In the case of `N=c1c2c(-c3ccccc3)c(-c3ccccc3)n(Cc3ccccc3)c2ncn1CCCO`, the growth is reported as 41.4% (inactive).
